# Reference: PubChem BioAssay (Tox21)
# Unmarked numbers belong to inactive results. Records with an inconclusive call do not appear. A call without a number means that no potency is given here. Active and inactive are the calls of the source. Unless noted, calls follow the shape of the full dose curve.
# Tests used:
# [1] = biological target: Acetylcholinesterase (Homo sapiens) (UniProt P22303); test: Acetylcholinesterase (AChE) small molecule antagonists: colormetric cell-based qHTS assay (AID 1347395); also: nearly all actives have a fitted effect of over 30% in size
# Method in brief: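 Colorimetric read-out: DTNB detects thiocholine released when cellular AChE in SH-SY5Y cells hydrolyses acetylthiocholine. Cells attached overnight, received compound for 30 min at 37 C, then substrate mix for 90 min at 37 C.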
# [2] = biological target: Acetylcholinesterase (Homo sapiens) (UniProt P22303); test: Acetylcholinesterase (AChE) small molecule antagonists: enzyme-based qHTS assay (AID 1347397); conditions: Potency: AChE enzyme activity inhibition; outcome: AChE enzyme activity inhibition; also: nearly all actives have a fitted effect of over 55% in size
# Method in brief: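 Compound or DMSO vehicle was pin-transferred onto recombinant human AChE (50 mU/mL as dispensed) and left 30 min at room temperature. Acetylthiocholine with DTNB then started the reaction, read colorimetrically 10 min later.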
# [3] = biological target: Acetylcholinesterase (Homo sapiens) (UniProt P22303); test: Acetylcholinesterase (AChE) small molecule antagonists: fluorescence cell-based qHTS assay (AID 1347398); conditions: Potency: AChE activity; outcome: AChE activity; also: nearly all actives have a fitted effect of over 50% in size
# Method in brief: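 Using neuroblastoma SH-SY5Y cells as the enzyme source, test chemicals are preincubated 30 min at 37 C; AChE-driven acetylthiocholine cleavage is then quantified by thiocholine-dependent Thiolite Green fluorescence after 40 min at room temperature.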
# [4] = biological target: Acetylcholinesterase (Homo sapiens) (UniProt P22303); test: Acetylcholinesterase (AChE) small molecule antagonists: enzyme-based qHTS assay with human liver microsomes (AID 1347399); conditions: Potency: qHTS inhibition; outcome: qHTS inhibition; also: nearly all actives have a fitted effect of over 60% in size
# Method in brief: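 Recombinant human AChE (50 mU/mL in the enzyme mix) and human liver microsomes (0.25 mg/mL final) were preincubated with compound and NADPH (0.25 mg/mL final) for 30 min at 37 C. Acetylthiocholine/DTNB was then added; thiocholine was read colorimetrically after 10 min at room temperature.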
# [5] = qHTS assay for small molecule agonists of the p53 signaling pathway (AID 651631); also: nearly all actives have a fitted effect of over 15% in size; also: potency is read from the fitted curve at half-maximal effect
# Method in brief: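 Read-out is beta-lactamase FRET fluorescence measured 2 h after substrate addition at room temperature, in HCT-116 cells with a p53 response element-driven reporter exposed to compounds for 16 h at 37 °C.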
# [6] = biological target: Glucocorticoid receptor (Homo sapiens) (UniProt P04150); test: qHTS assay to identify small molecule antagonists of the glucocorticoid receptor (GR) signaling pathway (AID 720692; active = well fitted inhibition curve with a large enough effect in the signal ratio in the repeat runs, not every such curve was filed as active; the % refers to the signal ratio)
# Method in brief: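 Inhibition of dexamethasone-driven (5 nM final) beta-lactamase expression was measured in GRE-reporter HeLa cells over 18 h at 37C. Fluorescence was read after 2 h with the B/G FRET substrate at room temperature.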
# Aromatase (Homo sapiens) = Aromatase (Homo sapiens) (UniProt P11511); test: qHTS assay to identify aromatase inhibitors (AID 743083; active = well fitted curve in the direction sought with a large enough effect in the repeat runs; an effect the other way counts as inactive or inconclusive; also: nearly all actives have a fitted effect of over 55% in size; also: potency is read from the fitted curve at half-maximal effect; as to activity, negative = inhibition: series mostly up to about 70 µM)
# [7] = biological target: Aryl hydrocarbon receptor (Homo sapiens) (UniProt P35869); test: qHTS assay to identify small molecule that activate the aryl hydrocarbon receptor (AhR) signaling pathway (AID 743085; active = well fitted curve in the direction sought with a large enough effect in the repeat runs; an effect the other way counts as inactive or inconclusive;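 also: HG2L7.5c1 human HepG2 liver cells with stably integrated DRE-driven firefly reporter; series mostly up to about 70 µM; nearly all actives have a fitted effect of over 15% in size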)
# Method in brief: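 Cell line HG2L7.5c1 (human hepatoma, 20× DRE-luc). Plated, 5 h 37C, compound/DMSO added, 24 h 37C. CellTiter-Fluor 30 min 37C → fluorescence; then ONE-Glo 30 min RT → luminescence.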
# [8] = biological target: Peroxisome proliferator-activated receptor delta (Homo sapiens) (UniProt Q03181); test: qHTS assay to identify small molecule antagonists of the peroxisome proliferator-activated receptor delta (PPARd) signaling pathway (AID 743215; active = well fitted inhibition curve with a large enough effect in the signal ratio in the repeat runs, not every such curve was filed as active; the % refers to the signal ratio;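 also: cells stimulated with agonist L165041 at 300 nM final during compound exposure; series mostly up to about 62 µM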)
# Method in brief: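 Agonist L165041 (300 nM final) added with compound to PPARd-bla HEK293H UAS-bla reporter cells; 17 h incubation at 37 C. Read-out: LiveBLAzer FRET substrate, 2 h at room temperature, fluorescence intensity.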
# Aromatase (Homo sapiens), sequence (P11511 whole entry, looked up): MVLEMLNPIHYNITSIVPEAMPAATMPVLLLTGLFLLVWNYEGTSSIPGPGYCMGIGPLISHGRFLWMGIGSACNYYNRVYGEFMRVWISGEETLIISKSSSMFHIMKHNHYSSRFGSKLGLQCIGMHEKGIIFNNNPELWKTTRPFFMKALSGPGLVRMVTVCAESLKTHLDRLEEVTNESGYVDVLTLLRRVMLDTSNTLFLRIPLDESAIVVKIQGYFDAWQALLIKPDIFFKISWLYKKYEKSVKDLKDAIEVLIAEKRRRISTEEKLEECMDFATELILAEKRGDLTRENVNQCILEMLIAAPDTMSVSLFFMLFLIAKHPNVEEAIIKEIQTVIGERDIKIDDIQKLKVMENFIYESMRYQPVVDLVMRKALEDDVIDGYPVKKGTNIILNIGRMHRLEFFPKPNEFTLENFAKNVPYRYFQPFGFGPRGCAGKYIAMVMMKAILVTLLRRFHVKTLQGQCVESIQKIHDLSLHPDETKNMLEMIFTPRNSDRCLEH
# Aryl hydrocarbon receptor (Homo sapiens), sequence (P35869 whole entry, looked up): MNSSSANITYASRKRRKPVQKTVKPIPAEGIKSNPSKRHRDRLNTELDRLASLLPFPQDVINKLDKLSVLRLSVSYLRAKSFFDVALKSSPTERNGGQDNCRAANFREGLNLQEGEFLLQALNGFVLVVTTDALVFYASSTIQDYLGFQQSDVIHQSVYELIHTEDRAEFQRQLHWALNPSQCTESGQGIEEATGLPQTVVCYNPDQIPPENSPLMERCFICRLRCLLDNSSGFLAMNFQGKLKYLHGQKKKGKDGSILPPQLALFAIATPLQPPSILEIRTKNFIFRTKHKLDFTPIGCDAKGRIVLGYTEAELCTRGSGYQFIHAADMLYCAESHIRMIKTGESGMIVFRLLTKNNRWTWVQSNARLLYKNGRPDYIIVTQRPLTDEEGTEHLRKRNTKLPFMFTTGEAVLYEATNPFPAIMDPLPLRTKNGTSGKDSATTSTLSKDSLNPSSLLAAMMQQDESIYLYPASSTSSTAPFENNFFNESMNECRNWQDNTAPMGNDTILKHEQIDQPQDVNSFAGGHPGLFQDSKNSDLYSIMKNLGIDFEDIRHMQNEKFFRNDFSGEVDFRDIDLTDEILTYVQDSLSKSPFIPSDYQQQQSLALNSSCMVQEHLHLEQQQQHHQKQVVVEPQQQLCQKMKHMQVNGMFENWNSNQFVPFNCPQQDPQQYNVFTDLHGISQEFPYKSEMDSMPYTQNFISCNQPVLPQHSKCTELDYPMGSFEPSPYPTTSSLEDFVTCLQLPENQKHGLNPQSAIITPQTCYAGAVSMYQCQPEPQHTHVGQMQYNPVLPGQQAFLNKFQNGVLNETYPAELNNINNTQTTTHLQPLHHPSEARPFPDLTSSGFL
# Acetylcholinesterase (Homo sapiens), sequence (P22303 whole entry, looked up): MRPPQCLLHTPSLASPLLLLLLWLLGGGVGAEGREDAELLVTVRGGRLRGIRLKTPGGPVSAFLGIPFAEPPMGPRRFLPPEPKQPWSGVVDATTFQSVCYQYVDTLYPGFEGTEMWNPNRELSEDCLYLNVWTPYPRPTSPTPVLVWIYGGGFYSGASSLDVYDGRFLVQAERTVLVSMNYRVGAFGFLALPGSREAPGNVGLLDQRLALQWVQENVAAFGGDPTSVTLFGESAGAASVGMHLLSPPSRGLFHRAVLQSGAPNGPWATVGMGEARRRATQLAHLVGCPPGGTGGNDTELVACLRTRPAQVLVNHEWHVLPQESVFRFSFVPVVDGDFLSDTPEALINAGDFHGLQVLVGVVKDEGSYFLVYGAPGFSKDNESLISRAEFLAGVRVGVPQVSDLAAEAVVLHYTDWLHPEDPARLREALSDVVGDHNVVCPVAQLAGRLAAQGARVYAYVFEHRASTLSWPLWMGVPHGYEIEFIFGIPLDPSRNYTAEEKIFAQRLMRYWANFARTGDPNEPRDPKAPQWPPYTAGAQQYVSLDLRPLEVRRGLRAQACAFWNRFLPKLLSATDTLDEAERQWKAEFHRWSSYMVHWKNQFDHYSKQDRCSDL
# Glucocorticoid receptor (Homo sapiens), sequence (P04150 whole entry, looked up): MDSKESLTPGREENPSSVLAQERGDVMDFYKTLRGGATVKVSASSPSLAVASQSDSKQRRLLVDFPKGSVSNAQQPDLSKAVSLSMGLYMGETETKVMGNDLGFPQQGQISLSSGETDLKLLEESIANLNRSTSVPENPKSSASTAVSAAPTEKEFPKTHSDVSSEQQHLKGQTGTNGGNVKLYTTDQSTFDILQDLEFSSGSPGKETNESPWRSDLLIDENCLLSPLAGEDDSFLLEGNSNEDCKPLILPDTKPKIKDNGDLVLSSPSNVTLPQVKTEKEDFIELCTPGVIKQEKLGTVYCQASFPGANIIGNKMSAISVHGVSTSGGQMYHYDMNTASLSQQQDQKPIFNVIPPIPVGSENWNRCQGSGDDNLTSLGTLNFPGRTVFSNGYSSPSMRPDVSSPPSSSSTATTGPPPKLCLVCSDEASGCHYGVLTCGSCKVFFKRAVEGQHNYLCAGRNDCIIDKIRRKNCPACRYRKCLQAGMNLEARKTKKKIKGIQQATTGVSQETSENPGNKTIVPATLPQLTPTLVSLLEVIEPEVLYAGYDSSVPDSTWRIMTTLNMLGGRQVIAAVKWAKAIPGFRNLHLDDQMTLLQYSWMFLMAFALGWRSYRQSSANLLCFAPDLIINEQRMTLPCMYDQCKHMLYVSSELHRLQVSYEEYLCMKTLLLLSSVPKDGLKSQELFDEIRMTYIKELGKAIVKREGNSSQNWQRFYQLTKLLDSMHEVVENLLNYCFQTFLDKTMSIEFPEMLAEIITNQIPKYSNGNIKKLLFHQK
# Peroxisome proliferator-activated receptor delta (Homo sapiens), sequence (Q03181 whole entry, looked up): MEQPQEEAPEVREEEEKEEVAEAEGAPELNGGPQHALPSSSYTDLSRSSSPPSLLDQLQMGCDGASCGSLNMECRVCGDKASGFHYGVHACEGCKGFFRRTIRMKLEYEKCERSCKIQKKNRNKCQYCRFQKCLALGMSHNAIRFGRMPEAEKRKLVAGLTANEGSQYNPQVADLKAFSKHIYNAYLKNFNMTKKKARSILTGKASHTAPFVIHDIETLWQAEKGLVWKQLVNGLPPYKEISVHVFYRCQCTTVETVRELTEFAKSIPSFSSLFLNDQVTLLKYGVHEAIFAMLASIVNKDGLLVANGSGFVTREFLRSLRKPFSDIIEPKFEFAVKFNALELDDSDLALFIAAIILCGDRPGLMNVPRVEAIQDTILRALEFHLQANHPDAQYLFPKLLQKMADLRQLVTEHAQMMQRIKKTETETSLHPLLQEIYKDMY
smiles,measurement,setting,value
CC(C)(C)C1CCC(CC2=C(O)c3ccccc3C(=O)C2=O)CC1 (stereo unspecified),Potency,[1],inactive
same,Potency,[2],inactive
same,Potency,[3],inactive
same,Potency,[4],inactive
Nc1ccc(C(=O)O)c(O)c1,Potency,[1],inactive
same,Potency,[2],inactive
same,Potency,[3],inactive
same,Potency,[4],inactive
C[N+]12CCC(CC1)C(OC(=O)C(O)(c1ccccc1)c1ccccc1)C2 (stereo unspecified),Potency,[5],inactive
same,Potency,[6],inactive
same,Potency,Aromatase (Homo sapiens),inactive
same,outcome,[7],inactive
same,outcome,[8],inactive
same,Potency,[1],inactive
same,Potency,[2],inactive
same,Potency,[3],inactive
same,Potency,[4],inactive
Cc1ccc(N)cc1[N+](=O)[O-],Potency,[5],inactive
same,Potency,Aromatase (Homo sapiens),inactive
same,Potency,[1],inactive
same,Potency,[2],inactive
same,Potency,[3],inactive
same,Potency,[4],inactive
ON(Cc1ccccc1)Cc1ccccc1,Potency,[1],inactive
same,Potency,[2],inactive
same,Potency,[3],inactive
same,Potency,[4],inactive
CN(C)CC[C@@H](c1ccc(Br)cc1)c1ccccn1,Potency,[1],inactive
same,Potency,[2],inactive
same,Potency,[4],inactive
CCNc1nc(NC(C)CC)nc(OC)n1 (stereo unspecified),Potency,[1],inactive
same,Potency,[2],inactive
same,Potency,[3],inactive
same,Potency,[4],inactive
COc1cc(C(=O)NC2CCCNC2)cc(OC)c1OC (stereo unspecified),Potency,[1],inactive
same,Potency,[2],inactive
same,Potency,[3],inactive
same,Potency,[4],inactive
Cc1cc(C(C#N)c2ccc(Cl)cc2)c(Cl)cc1NC(=O)c1cc(I)cc(I)c1O (stereo unspecified),outcome,[7],inactive
same,Potency,[1],inactive
same,Potency,[2],inactive
same,Potency,[3],inactive
same,Potency,[4],inactive
CCCCC/C=C\CCC=O,Potency,[1],inactive
same,Potency,[2],inactive
same,Potency,[3],inactive
same,Potency,[4],inactive
c1ccc(C(O[C@H]2CCCN(CCc3ccc4c(c3)OCO4)C2)c2ccccc2)cc1,Potency,[1],inactive
same,Potency,[2],inactive
same,Potency,[4],inactive
Nc1nc(N)c(-c2ccccc2)s1,Potency,[1],inactive
same,Potency,[2],inactive
same,Potency,[4],inactive
c1ccc(-c2ccc(-c3ccccc3)cc2)cc1,Potency,Aromatase (Homo sapiens),inactive
same,"activity, negative = inhibition",[1],-0.11% [at 23.6 µM]
same,"activity change, negative = inhibition",[2],0% [at 23.6 µM]
same,"activity change, negative = inhibition",[3],6.58% [at 23.8 µM]
same,"activity change, negative = inhibition",[4],0.417% [at 23.6 µM]
CC1(c2ccccc2)OC(C(=O)O)=CC1=O (stereo unspecified),Potency,[1],inactive
same,Potency,[2],inactive
same,Potency,[3],inactive
same,Potency,[4],inactive
CC(C)(c1cc(Br)c(OCCO)c(Br)c1)c1cc(Br)c(OCCO)c(Br)c1,Potency,[5],42.3 µM (active)
same,Potency,Aromatase (Homo sapiens),42.3 µM (active)
same,outcome,[7],inactive
same,Potency,[1],inactive
same,Potency,[2],inactive
same,Potency,[3],inactive
same,Potency,[4],inactive
CSc1ccc(C(=O)c2[nH]c(=O)[nH]c2C)cc1,Potency,[1],inactive
same,Potency,[2],inactive
same,Potency,[4],inactive
CCO[C@H](Cc1ccc(OCCc2ccc(OS(C)(=O)=O)cc2)cc1)C(=O)O,Potency,[1],inactive
same,Potency,[2],inactive
same,Potency,[4],inactive
Cc1c(C)c2c(c(C)c1OC(=O)CCC(=O)OCCO)CC[C@@](C)(CCC[C@H](C)CCC[C@H](C)CCCC(C)C)O2,Potency,[1],inactive
same,Potency,[2],inactive
same,Potency,[4],inactive
CC1=C(C)C(=O)C(CCCCC#CCCCC#CCO)=C(C)C1=O,Potency,[1],inactive
same,Potency,[2],inactive
same,Potency,[4],inactive
N#CCCOCCOCCC#N,Potency,[1],inactive
same,Potency,[2],inactive
same,Potency,[4],inactive
COC(=O)c1ccccc1C(=O)c1ccc(OCCN2CCCCC2)cc1,Potency,[1],inactive
same,Potency,[2],inactive
same,Potency,[4],inactive
Nc1ccn(C2CO[C@H](CO)O2)c(=O)n1 (stereo partly specified),Potency,[1],inactive
same,Potency,[2],inactive
same,Potency,[4],inactive
C[Si](C)(C)C,Potency,[1],inactive
same,Potency,[2],inactive
same,Potency,[4],inactive
Cc1ccccc1C(=O)O,Potency,[1],inactive
same,Potency,[2],inactive
same,Potency,[4],inactive
O=P(O)(O)Oc1ccccc1,Potency,[1],inactive
same,Potency,[2],inactive
same,Potency,[4],inactive
Nc1ccc([N+](=O)[O-])cc1O,Potency,[1],inactive
same,Potency,[2],inactive
same,Potency,[4],inactive
CCOc1ccc(C(=O)OCCN(CC)CC)cc1,Potency,[1],inactive
same,Potency,[2],inactive
same,Potency,[4],inactive
CC1(COc2ccc(CC3SC(=O)NC3=O)cc2)CCCCC1 (stereo unspecified),Potency,[1],inactive
same,Potency,[2],inactive
same,Potency,[4],inactive
COCCCC/C(=N\OCCN)c1ccc(C(F)(F)F)cc1,Potency,[1],inactive
same,Potency,[2],inactive
same,Potency,[4],inactive
O=S(=O)(O)c1ccc(N=Nc2c(O)ccc3ccccc23)cc1,Potency,[1],inactive
same,Potency,[2],inactive
same,Potency,[4],inactive
Oc1cc2c(cc1O)[C@H]1c3ccc(O)c(O)c3OC[C@@]1(O)C2,Potency,[1],inactive
same,Potency,[2],inactive
same,Potency,[4],inactive
O=C(O)c1cc(O)c2ccccc2c1O,Potency,[1],inactive
same,Potency,[2],inactive
same,Potency,[4],inactive
COc1cccc(OC)c1C(=O)O,Potency,[1],inactive
same,Potency,[2],inactive
same,Potency,[4],inactive
CC1(CN2CCC(n3c(=O)[nH]c4ccccc43)CC2)OCc2ccccc2-n2cccc21 (stereo unspecified),Potency,[1],inactive
same,Potency,[2],inactive
same,Potency,[4],inactive
CN(CC1(C)CCCO1)S(=O)(=O)c1ccc(Cl)c(S(N)(=O)=O)c1 (stereo unspecified),Potency,[1],inactive
same,Potency,[2],inactive
same,Potency,[4],inactive
COC(=O)C(c1ccccc1Cl)N1CCc2sccc2C1 (stereo unspecified),Potency,[1],inactive
same,Potency,[2],inactive
same,Potency,[4],inactive
CN(C)CCCSc1ccccc1NC(=O)/C=C/c1ccccc1,Potency,[1],inactive
same,Potency,[2],inactive
same,Potency,[4],inactive
C[Si](Cl)(c1ccccc1)c1ccccc1,Potency,[1],inactive
same,Potency,[2],inactive
same,Potency,[4],inactive
CC(C)C(OC(=O)c1ccccc1)C(C)(C)COC(=O)c1ccccc1 (stereo unspecified),Potency,[1],inactive
same,Potency,[2],inactive
same,Potency,[4],inactive
C=C(C)C1CCC(C)(O)CC1 (stereo unspecified),Potency,[1],inactive
same,Potency,[2],inactive
same,Potency,[4],inactive
Nc1ccc(N=Nc2ccccc2)c(N)c1,Potency,[1],inactive
same,Potency,[2],inactive
same,Potency,[4],inactive
CC1(C)S[C@@H]2[C@H](NC(=O)C(c3ccccc3)S(=O)(=O)O)C(=O)N2[C@H]1C(=O)O (stereo partly specified),Potency,[1],inactive
same,Potency,[2],inactive
same,Potency,[4],inactive
CCc1cc(C2=C(C(=O)O)N(c3ccccc3C(F)(F)F)S(=O)(=O)c3ccccc32)cc2c1OCO2,Potency,[1],inactive
same,Potency,[2],inactive
same,Potency,[4],inactive
Oc1cc2ccccc2c2ccccc12,Potency,[1],inactive
same,Potency,[2],inactive
same,Potency,[4],inactive
O=C(CN1CCN(Cc2ccc3c(c2)OCO3)CC1)N1c2ccccc2Sc2ccccc21,Potency,[1],inactive
same,Potency,[2],inactive
same,Potency,[4],inactive
CC(C(O)c1ccc(O)cc1)N1CCC(Cc2ccccc2)CC1 (stereo unspecified),Potency,[1],inactive
same,Potency,[2],inactive
same,Potency,[4],inactive
CCN(CC)C(C)CN1c2ccccc2Sc2ccccc21 (stereo unspecified),Potency,[1],inactive
same,Potency,[2],inactive
same,Potency,[4],inactive
CC1=CCC2C(C1)C2(C)C (stereo unspecified),Potency,[1],inactive
same,Potency,[2],inactive
same,Potency,[4],inactive
Cc1oc(=O)oc1COC(=O)[C@@H]1N2C(=O)[C@@H](NC(=O)[C@H](N)c3ccccc3)[C@H]2SC1(C)C,Potency,[1],inactive
same,Potency,[2],inactive
same,Potency,[4],inactive
